The supplement of paper PMC13094657
Where a name gives a salt, the structure may show the parent alone. ± gives the standard deviation of the averaged measurements.

How the values were obtained:
MDA-MB-231 [1] = assay: cell viability relative to vehicle unstimulated control (fraction); higher = more viable cells; settings: pre-treatment time: 18 h then 24 h IFNg/TNF
MDA-MB-231 [2] = assay: kynurenine production, fold change vs DMSO IFNg/TNF control; higher = more kynurenine produced (less inhibition); settings: pre-treatment time: 18 h then 24 h IFNg/TNF
In short: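 After trichloroacetic acid and p-dimethylaminobenzaldehyde treatment, supernatants were read at 492 nm, with 0–100 μM standards. These came from MDA-MB-231 cells (7 × 10^4/well, 96-well plates) pre-treated 18 h with natural products in 0.1% DMSO and then exposed 24 h to IFNγ (1 U/ml) and TNF (6.25 ng/ml) at 37°C. Values for kynurenine production are fold changes over same-plate cytokine-stimulated vehicle wells, averaged over duplicate plates in the first screening round.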
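For cell viability relative to vehicle unstimulated control in this document: viability of the cells left after supernatant collection, read with Deep Blue dye added for 4 h, as absorbance at 570 nm minus 600 nm.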

## CC1(C)O[C@H]2CC(=O)OC[C@]23[C@H]2CC[C@@]4(C)[C@H](c5ccoc5)OC(=O)[C@H]5O[C@]54[C@]2(C)C(=O)C[C@@H]13 [Limonin] (compound dose: 10 uM)
MDA-MB-231 [1]
  cell viability: 0.9819 ± 0.0068
MDA-MB-231 [2]
  kynurenine production: 0.86 ± 0.3

## CC(C)(O)[C@H]1CC[C@@](C)([C@H]2[C@@H](O)C[C@@]3(C)[C@@H]4C[C@H](O)[C@H]5C(C)(C)[C@@H](O)CC[C@@]56C[C@@]46CC[C@]23C)O1 [Cyclogalegenin] (compound dose: 10 uM)
MDA-MB-231 [1]
  cell viability: 0.999 ± 0.043
MDA-MB-231 [2]
  kynurenine production: 0.854 ± 0.064

## C=C(C)[C@H]1CC=C(C)C(=O)C1 [D(+)-carvone] (compound dose: 10 uM)
MDA-MB-231 [1]
  cell viability: 1 ± 0.026
MDA-MB-231 [2]
  kynurenine production: 0.864 ± 0.022

## CC(=O)O[C@@H]1CC[C@@]2(C)[C@@H](CC[C@]3(C)[C@@H]2[C@H](O)C=C2[C@@H]4[C@@H](C)[C@H](C)CC[C@]4(C)CC[C@]23C)[C@@]1(C)C(=O)O [3-O-Acetyl-11-hydroxy-beta-boswellic acid] (compound dose: 10 uM)
MDA-MB-231 [1]
  cell viability: 0.8634 ± 0.0022
MDA-MB-231 [2]
  kynurenine production: 0.988 ± 0.083

## COc1ccc2c3c1O[C@H]1C[C@@H](O)C=C[C@@]31CCN(C)C2 [Galantamine hydrobromide] (compound dose: 10 uM)
MDA-MB-231 [1]
  cell viability: 1.04
MDA-MB-231 [2]
  kynurenine production: 0.792 ± 0.067

## CC1(C)CC[C@]2(C(=O)O[C@@H]3O[C@H](CO)[C@@H](O)[C@H](O)[C@H]3O)CC[C@]3(C)C(=CC[C@@H]4[C@@]5(C)CC[C@H](O[C@@H]6O[C@H](C(=O)O)[C@@H](O[C@@H]7O[C@@H](CO)[C@H](O)[C@H]7O)[C@H](O)[C@H]6O)C(C)(C)[C@@H]5CC[C@]43C)[C@@H]2C1 [Araloside A] (compound dose: 10 uM)
MDA-MB-231 [1]
  cell viability: 1.05 ± 0.032
MDA-MB-231 [2]
  kynurenine production: 1.31 ± 0.014

## CC(C)=CCC[C@@H](C(=O)O)[C@H]1CC[C@@]2(C)C3=CC[C@H]4C(C)(C)[C@@H](O)CC[C@]4(C)C3=CC[C@]12C [3-Dehydrotrametenolic acid] (compound dose: 10 uM)
MDA-MB-231 [1]
  cell viability: 1.01 ± 0.045
MDA-MB-231 [2]
  kynurenine production: 0.83 ± 0.085

## C[C@@H]1CC[C@@]2(OC1)O[C@H]1C[C@H]3[C@@H]4CC=C5C[C@@H](O)C[C@@H](O)[C@]5(C)[C@H]4CC[C@]3(C)[C@H]1[C@@H]2C [Ruscogenin] (compound dose: 10 uM)
MDA-MB-231 [1]
  cell viability: 1.01 ± 0.037
MDA-MB-231 [2]
  kynurenine production: 1.32 ± 0.2

## C=C[C@]1(C)C[C@@H](OC(=O)CO)[C@]2(C)[C@H](C)CC[C@]3(CCC(=O)[C@@H]32)[C@@H](C)[C@@H]1O [Pleuromutilin] (compound dose: 10 uM)
MDA-MB-231 [1]
  cell viability: 1.01 ± 0.057
MDA-MB-231 [2]
  kynurenine production: 0.861 ± 0.094

## C[C@H]1[C@H](C)CC[C@]2(C(=O)O)CC[C@]3(C)C(=CC[C@@H]4[C@@]5(C)CCC(=O)C(C)(C)[C@@H]5CC[C@]43C)[C@H]12 [Ursonic acid] (compound dose: 10 uM)
MDA-MB-231 [1]
  cell viability: 0.9233 ± 0.0046
MDA-MB-231 [2]
  kynurenine production: 0.733 ± 0.12

## C=C1C[C@@]23CC[C@H]4[C@@](C)(CCC[C@@]4(C)C(=O)O[C@@H]4O[C@H](CO)[C@@H](O)[C@H](O)[C@H]4O[C@@H]4O[C@H](CO)[C@@H](O)[C@H](O)[C@H]4O)[C@@H]2CC[C@]1(O[C@@H]1O[C@H](CO)[C@@H](O)[C@H](O[C@@H]2O[C@H](CO)[C@@H](O)[C@H](O)[C@H]2O)[C@H]1O[C@@H]1O[C@H](CO)[C@@H](O)[C@H](O)[C@H]1O)C3 [Rebaudioside D] (compound dose: 10 uM)
MDA-MB-231 [1]
  cell viability: 0.931 ± 0.038
MDA-MB-231 [2]
  kynurenine production: 0.9927 ± 0.0066

## C/C=C(/C)C(=O)O[C@H]1C(C)=C[C@]23C(=O)[C@@H](C=C(CO)[C@@H](O)[C@]12O)[C@H]1[C@@H](C[C@H]3C)C1(C)C [Ingenol 3-Angelate] (compound dose: 10 uM)
MDA-MB-231 [1]
  cell viability: 0.958 ± 0.11
MDA-MB-231 [2]
  kynurenine production: 0.979 ± 0.16

## C=C1C(=O)O[C@H]2C[C@@H](C)[C@@H]3[C@@H](OC(C)=O)C[C@H](O)[C@@]3(C)[C@@H](OC(C)=O)[C@H]12 [Britannin] (compound dose: 10 uM)
MDA-MB-231 [1]
  cell viability: 1.01 ± 0.043
MDA-MB-231 [2]
  kynurenine production: 0.268 ± 0.075

## CC(=O)O[C@@]1(C)C[C@@H](O)[C@]2(O)C=CO[C@@H](O[C@@H]3O[C@H](CO)[C@@H](O)[C@H](O)[C@H]3O)[C@@H]21 [8-O-Acetylharpagide] (compound dose: 10 uM)
MDA-MB-231 [1]
  cell viability: 0.9 ± 0.067
MDA-MB-231 [2]
  kynurenine production: 0.906 ± 0.076

## C=C(C)[C@@H]1CC[C@]2(C(=O)O[C@@H]3O[C@H](CO[C@@H]4O[C@H](CO)[C@@H](O[C@@H]5O[C@@H](C)[C@H](O)[C@@H](O)[C@H]5O)[C@H](O)[C@H]4O)[C@@H](O)[C@H](O)[C@H]3O)CC[C@]3(C)[C@H](CC[C@@H]4[C@@]5(C)CC[C@H](O[C@@H]6OC[C@H](O)[C@H](O)[C@H]6O[C@@H]6O[C@@H](C)[C@H](O)[C@@H](O)[C@H]6O)[C@@](C)(CO)[C@@H]5CC[C@]43C)[C@@H]12 [Pulchinenoside C] (compound dose: 10 uM)
MDA-MB-231 [1]
  cell viability: 0.9971 ± 0.0034
MDA-MB-231 [2]
  kynurenine production: 1.03 ± 0.18

## C=C[C@@]1(C)CC(=O)[C@]2(O)[C@@]3(C)[C@@H](O)CCC(C)(C)[C@@H]3[C@H](O)[C@H](OC(C)=O)[C@@]2(C)O1 [Forskolin] (compound dose: 10 uM)
MDA-MB-231 [1]
  cell viability: 0.785 ± 0.079
MDA-MB-231 [2]
  kynurenine production: 1.37 ± 0.25

## C=C1[C@H](OC(=O)/C=C(\C)CC)C[C@@H](C(C)C)[C@@H]2[C@@H]([C@@H](C)OC(C)=O)C(=O)C[C@@H]12 [Tussilagone] (compound dose: 10 uM)
MDA-MB-231 [1]
  cell viability: 1.01 ± 0.034
MDA-MB-231 [2]
  kynurenine production: 1.0216 ± 0.00014

## C=C1C[C@@]2(O)O[C@@]3(C[C@H]2C(C)C)[C@@H](C)CC[C@@H]13 [Curcumol] (compound dose: 10 uM)
MDA-MB-231 [1]
  cell viability: 0.997 ± 0.034
MDA-MB-231 [2]
  kynurenine production: 0.833 ± 0.1

## C[C@@H]1[C@H]2[C@H](O[C@@H]3O[C@H](CO)[C@@H](O)[C@H](O)[C@H]3O)OC=C(C(=O)O)[C@H]2C[C@@H]1O [Loganic acid] (compound dose: 10 uM)
MDA-MB-231 [1]
  cell viability: 0.999 ± 0.016
MDA-MB-231 [2]
  kynurenine production: 1.01 ± 0.16

## CC(=O)OC/C1=C/[C@H]2[C@@H](OC(=O)/C=C/c3ccccc3)[C@@H](C)C[C@]2(OC(C)=O)C(=O)/C(C)=C/[C@@H]2[C@H](CC1)C2(C)C [Euphorbia factor L7a] (compound dose: 10 uM)
MDA-MB-231 [1]
  cell viability: 1.086 ± 0.0038
MDA-MB-231 [2]
  kynurenine production: 0.948 ± 0.035

## CC1=CC[C@@H](C(C)(C)O)CC1 [(-)-α-terpineol] (compound dose: 10 uM)
MDA-MB-231 [1]
  cell viability: 0.979 ± 0.044
MDA-MB-231 [2]
  kynurenine production: 0.913 ± 0.057

## Cc1cc(O)c2c(c1)C(=O)c1cc(O)cc(O[C@@H]3O[C@H](CO)[C@@H](O)[C@H](O)[C@H]3O)c1C2=O [Emodin-8-glucoside] (compound dose: 10 uM)
MDA-MB-231 [1]
  cell viability: 0.9845 ± 0.0046
MDA-MB-231 [2]
  kynurenine production: 0.872 ± 0.14

## COC(=O)C1=CO[C@@H](O[C@@H]2O[C@H](CO[C@@H]3O[C@H](CO)[C@@H](O)[C@H](O)[C@H]3O)[C@@H](O)[C@H](O)[C@H]2O)[C@@H]2C(CO)=CC[C@H]12 [Genipin 1-β-D-gentiobioside] (compound dose: 10 uM)
MDA-MB-231 [1]
  cell viability: 0.849 ± 0.014
MDA-MB-231 [2]
  kynurenine production: 0.718 ± 0.24

## C=C1C[C@@]23CC[C@H]4[C@@](C)(CCC[C@@]4(C)C(=O)O[C@@H]4O[C@H](CO)[C@@H](O)[C@H](O)[C@H]4O)[C@@H]2CC[C@]1(O[C@@H]1O[C@H](CO)[C@@H](O)[C@H](O)[C@H]1O[C@@H]1O[C@H](CO)[C@@H](O)[C@H](O)[C@H]1O)C3 [Stevioside] (compound dose: 10 uM)
MDA-MB-231 [1]
  cell viability: 1.05 ± 0.015
MDA-MB-231 [2]
  kynurenine production: 0.959 ± 0.14

## CC(=O)OC(CC(C)C1=C2C[C@H](O)C3[C@@]4(C)CCC(=O)C(C)(C)C4CC[C@]3(C)[C@@]2(C)CC1)C1OC1(C)C (stereo partly drawn) [Alisol B 23-acetate] (compound dose: 10 uM)
MDA-MB-231 [1]
  cell viability: 1.05 ± 0.034
MDA-MB-231 [2]
  kynurenine production: 1.27 ± 0.24

## CC(C)=CCC[C@@H](C)[C@@H]1CC[C@]2(C)C3=C(CC[C@@]12C)[C@@]1(C)CC[C@H](O)C(C)(C)[C@@H]1CC3 [Euphol] (compound dose: 10 uM)
MDA-MB-231 [1]
  cell viability: 0.977 ± 0.051
MDA-MB-231 [2]
  kynurenine production: 1.008 ± 0.0013

## C=C1CC/C=C(\C)CC[C@@H]2[C@@H]1CC2(C)C [β-Caryophyllene] (compound dose: 10 uM)
MDA-MB-231 [1]
  cell viability: 0.9919 ± 0.0069
MDA-MB-231 [2]
  kynurenine production: 0.844 ± 0.19

## C[C@@H]1C[C@@H]2O[C@@]3(O[C@@H]2C(C)(C)O)[C@H](O)[C@@]2(C)[C@@H]4CC[C@H]5C(C)(C)[C@@H](O)CC[C@@]56C[C@@]46CC[C@]2(C)[C@@H]13 [Cimigenol] (compound dose: 10 uM)
MDA-MB-231 [1]
  cell viability: 1.03 ± 0.066
MDA-MB-231 [2]
  kynurenine production: 0.778 ± 0.31

## CC1=CC[C@@H](C(C)(C)O)CC1 [α-Terpineol] (compound dose: 10 uM)
MDA-MB-231 [1]
  cell viability: 1.02 ± 0.059
MDA-MB-231 [2]
  kynurenine production: 0.896 ± 0.0054

## C[C@@]12C[C@@]3(O)O[C@@H](O1)[C@]1(COC(=O)c4ccccc4)[C@H]3C[C@@]12O[C@@H]1O[C@H](CO)[C@@H](O)[C@H](O)[C@H]1O [Paeoniflorin] (compound dose: 10 uM)
MDA-MB-231 [1]
  cell viability: 1.03 ± 0.16
MDA-MB-231 [2]
  kynurenine production: 1.34 ± 0.27

## CC1(C)C2CC=C(C=O)C1C2 (single isomer, unassigned; (-)) [(-)-Myrtenal] (compound dose: 10 uM)
MDA-MB-231 [1]
  cell viability: 0.988 ± 0.056
MDA-MB-231 [2]
  kynurenine production: 0.941 ± 0.084

## CC(C)(O)[C@H]1CC[C@@](C)([C@H]2CC[C@]3(C)[C@@H]2[C@H](O)C[C@@H]2[C@@]4(C)CC[C@H](O)C(C)(C)[C@@H]4[C@@H](O[C@@H]4O[C@H](CO)[C@@H](O)[C@H](O)[C@H]4O)C[C@]23C)O1 [Pseudoginsenoside RT5] (compound dose: 10 uM)
MDA-MB-231 [1]
  cell viability: 0.987 ± 0.016
MDA-MB-231 [2]
  kynurenine production: 0.865 ± 0.21

## CC1(C)CC[C@]2(C(=O)O)CC[C@]3(C)C(=CC[C@@H]4[C@@]5(C)CCC(=O)C(C)(C)[C@@H]5CC[C@]43C)[C@@H]2C1 [Oleanonic acid] (compound dose: 10 uM)
MDA-MB-231 [1]
  cell viability: 0.957 ± 0.031
MDA-MB-231 [2]
  kynurenine production: 1.136 ± 0.0017

## CC(C)=CCC[C@](C)(O)[C@H]1CC[C@]2(C)[C@@H]1[C@H](O)C[C@@H]1[C@@]3(C)CC[C@H](O)C(C)(C)[C@@H]3[C@@H](O[C@@H]3O[C@H](CO)[C@@H](O)[C@H](O)[C@H]3O[C@@H]3OC[C@@H](O)[C@H](O)[C@H]3O)C[C@]12C [Notoginsenoside R2] (compound dose: 10 uM)
MDA-MB-231 [1]
  cell viability: 1.04 ± 0.031
MDA-MB-231 [2]
  kynurenine production: 1.24 ± 0.12
